Laboratory results from paper PMC4336329 (PLoS ONE, 2015).
The whole screen tested about 310,000 compounds, of which about 14,000 (4.5%) showed an effect of 50% or more. The effect is printed as a negative number. This excerpt belongs to a sample that is enriched for strong results.

The compounds below were run against human ether-à-go-go-related gene (hERG) potassium channel (human, UniProt Q12809) (assay: primary screen, population patch clamp on CHO cells stably expressing hERG; higher = less effect of the substance).
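Further: peak tail current of the secondary pulse compared with the same well before compound.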

Sequence of human ether-à-go-go-related gene (hERG) potassium channel (Q12809 whole entry, looked up): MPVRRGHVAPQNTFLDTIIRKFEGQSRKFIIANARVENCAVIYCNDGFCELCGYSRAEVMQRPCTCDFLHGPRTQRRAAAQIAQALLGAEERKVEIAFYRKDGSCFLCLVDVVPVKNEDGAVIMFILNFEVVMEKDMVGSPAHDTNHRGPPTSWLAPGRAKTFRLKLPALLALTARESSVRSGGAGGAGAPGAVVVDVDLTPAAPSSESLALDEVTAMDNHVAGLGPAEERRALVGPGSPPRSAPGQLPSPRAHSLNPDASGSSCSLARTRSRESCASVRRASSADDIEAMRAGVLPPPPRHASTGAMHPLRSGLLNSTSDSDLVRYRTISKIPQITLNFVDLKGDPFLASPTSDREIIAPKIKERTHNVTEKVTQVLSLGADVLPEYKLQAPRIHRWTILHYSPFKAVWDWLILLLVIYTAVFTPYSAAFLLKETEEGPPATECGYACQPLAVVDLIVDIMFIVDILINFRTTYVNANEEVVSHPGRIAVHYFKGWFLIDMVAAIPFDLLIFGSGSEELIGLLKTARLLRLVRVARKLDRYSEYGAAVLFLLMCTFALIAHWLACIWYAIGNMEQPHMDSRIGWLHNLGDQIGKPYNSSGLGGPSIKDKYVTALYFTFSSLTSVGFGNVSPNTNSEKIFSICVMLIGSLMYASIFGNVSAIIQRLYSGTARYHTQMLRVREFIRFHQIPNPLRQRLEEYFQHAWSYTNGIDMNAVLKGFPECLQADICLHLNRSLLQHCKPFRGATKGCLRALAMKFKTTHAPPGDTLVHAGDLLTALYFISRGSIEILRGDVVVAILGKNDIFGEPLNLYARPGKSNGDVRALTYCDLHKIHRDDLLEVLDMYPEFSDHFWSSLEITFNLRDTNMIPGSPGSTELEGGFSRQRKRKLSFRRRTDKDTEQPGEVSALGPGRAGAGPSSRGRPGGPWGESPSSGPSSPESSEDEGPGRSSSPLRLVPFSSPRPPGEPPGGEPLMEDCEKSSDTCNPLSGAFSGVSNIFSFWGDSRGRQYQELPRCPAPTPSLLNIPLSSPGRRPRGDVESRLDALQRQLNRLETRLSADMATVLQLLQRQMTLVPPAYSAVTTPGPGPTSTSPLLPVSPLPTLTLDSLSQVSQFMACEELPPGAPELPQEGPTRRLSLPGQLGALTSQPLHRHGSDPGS

SMILES | hERG current change (%, negative = inhibition) at 10uM [%]
CCc1ccccc1NC(=O)CSc1nc(-c2ccccc2)nn1C(=O)c1cccc([N+](=O)[O-])c1 | -0.129
Cc1cccc(Nc2cc(C)nc3ccccc23)c1.Cl | -65.4
Cc1cc(C)nc(NC(=O)CSc2nn(C)c(=S)s2)n1 | -0.37
Br.COc1ccccc1NS(=O)(=O)c1cc(N2Cc3ccccc3C2=N)ccc1N1CCOCC1 | -73.3
CCOC(=O)C1(Cc2ccccc2C(F)(F)F)CCN(C2CCN(C(C)C)CC2)CC1 | -36.6
CC(C)C(=O)N1CCN(c2ccc([N+](=O)[O-])cc2Cl)CC1 | -30.9
O=C(CSc1ccccc1)Nc1ccc(N2CCN(c3ccccc3)CC2)c(F)c1 | 10.9
O=C(NCCCc1ccccc1)c1ccc(-n2cncn2)c([N+](=O)[O-])c1 | -60.5
COc1cc(OC)cc(C(=O)Nc2ccc3nc4n(c(=O)c3c2)CCCCC4)c1 | -48.7
COc1ccc2cc(CN(CCc3ccccc3)Cc3nnnn3Cc3ccco3)c(=O)[nH]c2c1 | -29.7
C=CCNC(=O)c1ccc(N(C)S(=O)(=O)c2ccc(OC)cc2)cc1 | -57.4
COc1ccccc1NC(=O)CSc1c2c(nc3ccccc13)CCC2 | -26.3
CC(C)CNC(=O)COC(=O)CCC(=O)c1ccc(F)cc1 | 6.45
NS(=O)(=O)c1ccc(NCc2cc(Cl)ccc2OCc2ccccc2F)cc1 | -2.13
O=C(CSc1ncnc2c1oc1ccccc12)Nc1cccc(C(F)(F)F)c1 | 11
CC(=O)N1CCC2(CC1)CC(=O)c1cc(Cl)ccc1O2 | -55.2
CCC(=O)c1ccc(OCC(=O)N(Cc2nnc(-c3ccccc3Cl)o2)C2CC2)cc1 | -67.2
Cc1cccnc1NC(=O)Nc1ccccc1 | 1.64
COc1ccc2cc(CN(Cc3cccnc3)Cc3nnnn3Cc3ccccc3)c(=O)[nH]c2c1 | -74.4
CNc1ccc(C2(O)C(=O)c3ccccc3C2=O)cc1 | -66.1
CCN(CC)S(=O)(=O)c1ccc(OC)c(NC(=O)CC2CCCC2)c1 | -10.8
Cc1cc(SCC(=O)N2CCN(C(=O)c3ccco3)CC2)c(C)cc1Br | -62.3
Cc1ccc(S(=O)(=O)N2CCC(=O)N(CCOC(=O)Nc3cc(C)cc(C)c3)CC2)cc1 | -40.7
Cc1ccc(NC(=O)CNC(=O)c2cccs2)c(O)c1 | 15.1
COc1ccc(/C=N/NC(=O)c2cccc(Br)c2)cc1CSc1ccccn1 | 2.67
FC(F)(F)c1cccc(CN2CCCCCC2)c1 | 2.33
CC1CCCN(CCCNC(=O)c2nn(C)c3c2CS(=O)(=O)c2ccccc2-3)C1 (stereo not drawn) | -39.8

SMILES | hERG current change (%, negative = inhibition) at 10uM [%]
CCc1noc(C)c1C(=O)OC(C)C(=O)NCc1ccc(OC)cc1 (stereo not drawn) | -15.3
Cc1n[nH]c(=O)nc1NCc1ccccc1Cl | 3.23
CN(CCO)C(=O)c1cccc2c1-c1ccccc1C2=O | 4.12
O=c1oc2ccccc2c(Cl)c1CN1CCCCC1 | 24.1
Cc1cccc(C(=O)N(NC(=O)Oc2ccccc2)C(C)(C)C)c1 | -13
Clc1cccc(CN2CCN(c3nc4nonc4nc3NC3CC3)CC2)c1 | -65.4
O=c1cccc2n1CC1CC2CN(S(=O)(=O)c2ccccc2)C1 (stereo not drawn) | -3.59
CCOC(=O)C1(Cc2ccccc2)CCCN(C2CCCC2)C1 (stereo not drawn) | -2.87
O=C(NC1CCCC1)C(c1cccs1)N(C(=O)c1ccco1)c1ccc2c(c1)OCO2 (stereo not drawn) | -33.5
Cc1c(C(=O)N(C)CCC#N)oc2ccc(S(=O)(=O)N3CCOCC3)cc12 | 10.1
Cc1ccc(N(CC(O)Cn2c3ccccc3c3ccccc32)S(C)(=O)=O)cc1 (stereo not drawn) | 9.82
CCc1cccc(C)c1NC(=O)Cn1nc(C)n2cccc2c1=O | 22.9
C=CCNC(=O)c1ccc(C2SCC(=O)N2Cc2ccccc2)cc1 (stereo not drawn) | 6.11
CC(=O)c1cccc(CN2CCCC(C(=O)c3ccc4c(c3)OCO4)C2)c1 (stereo not drawn) | -64.9
CCCOc1ccc(C2c3c(oc4ccccc4c3=O)C(=O)N2CCCN2CCOCC2)cc1 (stereo not drawn) | -6.76
O=C(COC(=O)c1cc2c(s1)CCCC2)NCc1ccccc1Cl | 1.44
CCN1C(=C(C#N)C#N)C=Cc2ccccc21 | 15.8
Cc1cc(C(=O)c2ccc3ccccc3c2)c(C)o1 | 2.09
COCCNCC(=O)N1CCCCCC1.O=C(O)C(=O)O | -24.6
O=C(c1ccc(F)cc1Cl)N1CCN(CCc2ccccc2)CC1 | -44
O=C(O)c1ccc(NS(=O)(=O)c2cc(Cl)sc2Cl)cc1 | 21.3
CC(=O)c1cccc(N(C(=O)CNC(=O)c2ccco2)C(C(=O)NC2CCCC2)c2ccc(C)o2)c1 (stereo not drawn) | 6.93
N#Cc1ccc(-c2ccc3c(c2)OCO3)nc1SCC(=O)OCc1ccccc1 | 9.22
O=C(O)C(=O)O.O=C(c1cccc(F)c1)N1CCN(Cc2c[nH]c3ccccc23)CC1 | -9.05
CCn1cc(C(=O)N2CC(C)CC(C)C2)c(=O)c2cc(S(=O)(=O)N(C)C)ccc21 (stereo not drawn) | -8.98
C=CCn1c(SCC(=O)Nc2ccc3c(c2)OCCO3)nnc1-c1ccccn1 | -28.3
c1ccc(CN2CCc3nc4ccccc4cc3C2)cc1 | -4.62
